This is an account of results in PubChem BioAssay (NCATS).

Experiment [1] is described as follows: AP1 Signaling Pathway (AID 357; active = well fitted curve in either direction with a large enough effect, not every such curve was filed as active; also: % is scaled to controls: 0 for no effect and ±100 for the full control effect). The essentials: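 AP-1-bla ME-180 cells with beta-lactamase reporter under AP-1 response element, stimulated with EC50 EGF; compounds titrated, 5 hours at 37 degrees Celsius. CCF4 read at 460/530 nm ratio; positive and negative modulators judged by AC50.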
Experiment [2] is described as follows: NFAT Signaling Pathway (AID 444; active = well fitted curve in either direction with a large enough effect, not every such curve was filed as active;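 also: carbachol stimulus at about its EC50 of 1 µM final; % is scaled to controls: 0 for no effect and ±100 for the full control effect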). The settings on record: Jurkat NFAT-bla M1, carbachol, beta-lactamase ratio, 5 h; at 17.2 µM (top of the series). The essentials:
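Jurkat cells carrying an NFAT-driven β-lactamase reporter and co-transfected muscarinic M1 receptor were treated with compound plus carbachol (1 uM final, an EC50 level) for 5 h at 37 °C. CCF4 loading followed for 1 h at RT; 460/530 nm ratio gave %activity.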

Experiment [3] in a line: Stat Signaling Pathway (AID 446; active = well fitted curve in either direction with a large enough effect, not every such curve was filed as active;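 also: ME-180 cervical cancer cells given 40 pM IL-6 alongside compound; SIE-controlled beta-lactamase reporter measured as 460/530 nm FRET emission ratio; % is scaled to controls: 0 for no effect and ±100 for the full control effect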). In outline:
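Reporter line: ME-180 cervical carcinoma, SIE-beta-lactamase. Treatment: compound with 40 pM IL-6, 5 hrs, 37 C, in low-serum OPTI-MEM with 10 mM HEPES pH 7.3. Detection: 460/530 nm fluorescence.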

For experiment [4], the target named is Glucocorticoid receptor (Homo sapiens) (UniProt P04150). The experiment can be described thus: GR-GFP Redistribution (AID 450;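 active = compounds whose dose series gives a full or clear partial fitted curve of increased nuclear translocation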; also: potency is read from the fitted curve at half-maximal effect). Conditions: U2OS GR-GFP nuclear translocation, laser cytometry, 2 h.
Sequence of Glucocorticoid receptor (Homo sapiens) (P04150 whole entry, looked up, the tested form may be a part): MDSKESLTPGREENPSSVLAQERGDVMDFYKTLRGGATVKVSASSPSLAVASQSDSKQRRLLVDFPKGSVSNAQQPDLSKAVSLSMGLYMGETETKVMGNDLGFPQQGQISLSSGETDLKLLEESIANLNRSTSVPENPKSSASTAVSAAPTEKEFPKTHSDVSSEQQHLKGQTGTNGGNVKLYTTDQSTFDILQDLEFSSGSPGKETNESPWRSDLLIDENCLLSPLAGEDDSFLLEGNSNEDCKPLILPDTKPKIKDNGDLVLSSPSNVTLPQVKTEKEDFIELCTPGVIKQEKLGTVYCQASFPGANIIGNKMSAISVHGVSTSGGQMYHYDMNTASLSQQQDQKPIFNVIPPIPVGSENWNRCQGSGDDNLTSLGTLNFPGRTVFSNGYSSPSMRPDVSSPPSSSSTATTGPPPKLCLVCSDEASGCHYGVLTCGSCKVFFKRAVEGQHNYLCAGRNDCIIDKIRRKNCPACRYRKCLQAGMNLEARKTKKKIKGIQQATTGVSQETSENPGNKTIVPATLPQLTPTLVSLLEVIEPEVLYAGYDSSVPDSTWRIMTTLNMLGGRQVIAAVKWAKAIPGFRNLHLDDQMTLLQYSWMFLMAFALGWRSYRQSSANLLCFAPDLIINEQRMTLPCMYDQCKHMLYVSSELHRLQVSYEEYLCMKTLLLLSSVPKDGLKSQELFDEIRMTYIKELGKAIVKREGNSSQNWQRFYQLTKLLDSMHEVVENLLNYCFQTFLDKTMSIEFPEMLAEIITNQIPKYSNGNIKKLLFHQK
For experiment [5], the target named is Rap guanine nucleotide exchange factor 3 (Homo sapiens) (UniProt O95398). In words: Confirmatory qHTS for antagonist of cAMP-regulated guanine nucleotide exchange factor 3 (EPAC1) (AID 1645880).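 Also: plate controls were DMSO only for no effect and full effect of the ATA control for full effect; nearly all actives have a fitted effect of over 55% in size.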 In outline:
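Nucleotide exchange uses 100 nM EPAC1, 250 nM RAP1B-BODIPY-GDP and 50 uM GDP, with compounds in a concentration-titration series. After 5 min at room temperature, fluorescence (480 nm ex/540 nm em) is read every 5 min for 30 min. Data are normalized to control ATA and DMSO.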

Experiment [6] has the same target. The experiment can be described thus: Confirmatory qHTS for agonist of cAMP-regulated guanine nucleotide exchange factor 3 (EPAC1) (AID 1645881).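 Also: EPAC1 catalysed release of BODIPY-GDP from Rap1B seen as fluorescence loss; 100% = effect of cAMP agonist control; nearly all actives have a fitted effect of over 75% in size.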
Experiment [7] has as its target Rap guanine nucleotide exchange factor 4 (Homo sapiens) (UniProt Q8WZA2). In words: Confirmatory qHTS for agonist of cAMP-regulated guanine nucleotide exchange factor 4 (EPAC2) (AID 1645884).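 Also: nucleotide exchange releases bodipy-GDP from Rap1 and this lowers its fluorescence; nearly all actives have a fitted effect of over 65% in size.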 Also: potency is read from the fitted curve at half-maximal effect. On the technique in general: In qHTS, concentration-response curves come from the screen itself.
Experiment [8] shares this target. In words: Confirmatory qHTS for antagonist of cAMP-regulated guanine nucleotide exchange factor 4 (EPAC2) (AID 1645885). Also: nearly all actives have a fitted effect of over 25% in size. Also: potency is read from the fitted curve at half-maximal effect.
In experiment [9] the target is Rap guanine nucleotide exchange factor 3 (Homo sapiens) (UniProt O95398). The experiment can be described thus: Counterscreen qHTS for antagonist of cAMP-regulated guanine nucleotide exchange factor 3 (EPAC1) (AID 1645888). Also: % of control where 0% means no effect. In outline: (§1)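 Measured: fluorescence of BODIPY-GDP bound to Rap1B, which falls as exchange proceeds. Conditions include 50 uM competing GDP, 5 and 30 min reads, and a later cAMP challenge for antagonist detection.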
Sequence of Rap guanine nucleotide exchange factor 3 (Homo sapiens) (O95398 whole entry, looked up): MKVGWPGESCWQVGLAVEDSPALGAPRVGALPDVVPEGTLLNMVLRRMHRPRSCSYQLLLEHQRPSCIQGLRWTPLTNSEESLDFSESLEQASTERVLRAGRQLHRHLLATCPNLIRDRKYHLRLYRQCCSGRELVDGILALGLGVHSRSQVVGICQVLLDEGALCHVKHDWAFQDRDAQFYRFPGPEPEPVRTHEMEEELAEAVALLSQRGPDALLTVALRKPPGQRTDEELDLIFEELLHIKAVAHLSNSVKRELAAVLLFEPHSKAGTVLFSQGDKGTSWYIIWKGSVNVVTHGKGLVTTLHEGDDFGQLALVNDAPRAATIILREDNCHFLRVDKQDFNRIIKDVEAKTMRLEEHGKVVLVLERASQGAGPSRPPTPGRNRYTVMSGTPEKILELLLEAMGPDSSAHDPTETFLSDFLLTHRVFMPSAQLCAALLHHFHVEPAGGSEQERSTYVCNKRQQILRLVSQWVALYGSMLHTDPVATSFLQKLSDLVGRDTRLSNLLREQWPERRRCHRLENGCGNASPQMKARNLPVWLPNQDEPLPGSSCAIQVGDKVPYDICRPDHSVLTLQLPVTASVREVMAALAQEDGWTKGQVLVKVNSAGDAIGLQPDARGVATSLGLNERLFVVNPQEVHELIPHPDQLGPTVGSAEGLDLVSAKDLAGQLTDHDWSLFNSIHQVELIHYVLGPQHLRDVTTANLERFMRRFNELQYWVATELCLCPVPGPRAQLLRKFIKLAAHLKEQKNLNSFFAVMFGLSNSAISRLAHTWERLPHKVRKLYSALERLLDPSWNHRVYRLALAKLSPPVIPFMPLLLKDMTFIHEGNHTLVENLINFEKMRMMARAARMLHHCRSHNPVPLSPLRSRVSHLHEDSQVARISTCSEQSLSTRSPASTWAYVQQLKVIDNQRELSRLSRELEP
(In general: The purpose of a counterscreen is to sort out artefacts and off-target activity.)

The target is the same in experiment [10]. In words: Counterscreen qHTS for agonist of cAMP-regulated guanine nucleotide exchange factor 3 (EPAC1) (AID 1645889). Also: nearly all actives have a fitted effect of over 40% in size. Also: potency is read from the fitted curve at half-maximal effect. As to activation: % of control where 0% means no effect. The essentials: as §1
Experiment [11] has as its target Glucocorticoid receptor (Homo sapiens) (UniProt P04150). In words: GR-EFC Redistribution (AID 451; calls by dose curve; also: potency is read from the fitted curve at half-maximal effect). Conditions: CHO-K1 GR-EFC translocation, beta-gal luminescence, 2 h. In outline: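 CHO-K1 cells stably expressing nuclear-localized β-gal enzyme acceptor and GR fused C-terminally to the enzyme donor fragment; ligand-driven nuclear translocation restores β-gal by complementation. Compounds titrated up to 46 uM final, 2 h at 37 °C; luminescence read.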

Experiment [12] addresses Mitogen-activated protein kinase 10 (Mus musculus) (UniProt Q61831). In words: JNK3 AlphaScreen Assay (AID 530; active = well fitted curve in either direction with a large enough effect, not every such curve was filed as active;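 also: kinase came from lysate of stimulated human HepG2 cells; signal reports phosphorylation of biotinylated GST-cJun 1-79 at Ser73 with 10 µM ATP; % is scaled to controls: 0 for no effect and ±100 for the full control effect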). In outline:
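JNK3 came from HepG2 lysates pre-activated with IL-1beta and TNF-alpha and phosphorylated biotinylated GST-cJun (1-79) at 10 uM ATP, pH 7.6, room temperature. Compounds were titrated. AlphaScreen signal used anti-phospho-cJun (Ser73) antibody.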

The target in experiment [13] is Cytochrome P450 2C9 (Homo sapiens) (UniProt P11712). In words: qHTS Assay for Inhibitors and Substrates of Cytochrome P450 2C9 (AID 883). Also: potency is read from the fitted curve at half-maximal effect; nearly all actives have a fitted effect of over 60% in size. The essentials:
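A luminogenic readout tracked human CYP2C9 (10nM) converting deoxyluciferin (100uM, at KM) in 25mM KPO4 during 60 min at 37C with regenerated NADPH. Values normalized to 57uM sulphaphenazole as complete inhibition.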

Experiment [14] has as its target Cytochrome P450 3A4 (Homo sapiens) (UniProt P08684). In words: qHTS Assay for Inhibitors and Substrates of Cytochrome P450 3A4 (AID 884). Also: potency is read from the fitted curve at half-maximal effect; nearly all actives have a fitted effect of over 50% in size. In outline: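 20 nM human CYP3A4 with 25 uM Luciferin-PPXE (at KM) in 200 mM KPO4, preincubated 10 min with compound; NADPH regeneration started a 60 min RT reaction. Luciferin detected by luminescence, normalized to 57 uM ketoconazole as full inhibition.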

The target is the same in experiment [15]. The experiment can be described thus: qHTS Assay for Activators of Cytochrome P450 3A4 (AID 885). Also: nearly all actives have a fitted effect of over 65% in size. The essentials: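 Signal was normalized against complete inhibition by 57 uM ketoconazole. The reaction used 20nM CYP3A4 with 25uM Luciferin-PPXE, 10-min compound preincubation and a 60-min NADPH-supported step at RT.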
Experiment [16] addresses DNA dC->dU-editing enzyme APOBEC-3G (Homo sapiens) (UniProt Q9HC16). The experiment can be described thus: qHTS for inhibitors of Vif-A3G interactions: Validation (AID 588379). Also: 0% is about no effect. The essentials:
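HeLa cells stably expressing Vif and A3G-eYFP, 700 cells/well, incubated overnight at 37 deg C, then exposed to compound overnight at 37 deg C. Inhibition of Vif-mediated degradation read as increased yellow fluorescence (Ex 488/Em 500-530) by laser-scanning cytometry.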

Values without a mark were called inactive. Inconclusive results are not listed. Activity calls are given as the source filed them. Unless noted, calls follow the shape of the dose curve; as a rule, active = well fitted curve in the direction sought with a large enough effect; inconclusive = small, poorly fitted or top-dose-only effect, or another doubt; inactive = no such curve, though single readings can be large; an effect the other way counts as inactive or inconclusive. Bounds are passed on as bounds.

Sequence of Rap guanine nucleotide exchange factor 4 (Homo sapiens) (Q8WZA2 whole entry, looked up): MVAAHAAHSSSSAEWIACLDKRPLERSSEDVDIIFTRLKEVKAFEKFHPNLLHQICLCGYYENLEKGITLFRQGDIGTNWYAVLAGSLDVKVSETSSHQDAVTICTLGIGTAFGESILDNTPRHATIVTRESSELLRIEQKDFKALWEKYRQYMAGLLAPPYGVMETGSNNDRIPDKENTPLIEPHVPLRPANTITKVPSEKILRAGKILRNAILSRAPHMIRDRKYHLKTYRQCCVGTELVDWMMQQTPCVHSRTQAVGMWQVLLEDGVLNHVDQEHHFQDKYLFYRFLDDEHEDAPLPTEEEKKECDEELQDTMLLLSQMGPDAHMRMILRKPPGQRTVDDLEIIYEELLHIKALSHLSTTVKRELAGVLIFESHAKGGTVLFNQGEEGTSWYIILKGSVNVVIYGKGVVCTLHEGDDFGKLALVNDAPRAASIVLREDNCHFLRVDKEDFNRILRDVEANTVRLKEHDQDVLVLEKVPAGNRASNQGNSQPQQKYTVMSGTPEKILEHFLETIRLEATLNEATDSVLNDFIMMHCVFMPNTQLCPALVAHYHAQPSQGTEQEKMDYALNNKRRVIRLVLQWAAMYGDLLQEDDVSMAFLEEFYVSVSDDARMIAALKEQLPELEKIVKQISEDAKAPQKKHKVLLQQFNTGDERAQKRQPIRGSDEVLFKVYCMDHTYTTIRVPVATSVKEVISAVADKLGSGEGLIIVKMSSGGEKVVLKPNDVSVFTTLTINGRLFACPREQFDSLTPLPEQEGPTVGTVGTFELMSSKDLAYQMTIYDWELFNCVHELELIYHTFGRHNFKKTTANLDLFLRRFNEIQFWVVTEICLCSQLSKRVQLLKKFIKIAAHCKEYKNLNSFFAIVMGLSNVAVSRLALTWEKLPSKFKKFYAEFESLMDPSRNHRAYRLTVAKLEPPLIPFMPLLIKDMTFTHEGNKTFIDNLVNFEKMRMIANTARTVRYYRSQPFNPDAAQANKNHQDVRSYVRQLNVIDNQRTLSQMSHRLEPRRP
Sequence of Cytochrome P450 3A4 (Homo sapiens) (P08684 whole entry, looked up): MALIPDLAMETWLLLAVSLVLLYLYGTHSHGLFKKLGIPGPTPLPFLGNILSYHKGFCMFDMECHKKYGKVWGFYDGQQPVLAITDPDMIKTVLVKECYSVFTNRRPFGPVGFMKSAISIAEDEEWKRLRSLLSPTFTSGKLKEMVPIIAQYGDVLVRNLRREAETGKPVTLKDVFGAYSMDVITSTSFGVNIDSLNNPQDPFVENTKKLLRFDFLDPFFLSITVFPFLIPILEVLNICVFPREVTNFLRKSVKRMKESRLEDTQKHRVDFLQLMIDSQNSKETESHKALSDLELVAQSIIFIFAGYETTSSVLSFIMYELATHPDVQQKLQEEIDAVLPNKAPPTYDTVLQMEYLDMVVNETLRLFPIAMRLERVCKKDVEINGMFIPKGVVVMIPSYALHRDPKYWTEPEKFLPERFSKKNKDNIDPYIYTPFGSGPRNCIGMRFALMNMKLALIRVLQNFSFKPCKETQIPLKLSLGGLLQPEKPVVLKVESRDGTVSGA
Sequence of DNA dC->dU-editing enzyme APOBEC-3G (Homo sapiens) (Q9HC16 whole entry, looked up): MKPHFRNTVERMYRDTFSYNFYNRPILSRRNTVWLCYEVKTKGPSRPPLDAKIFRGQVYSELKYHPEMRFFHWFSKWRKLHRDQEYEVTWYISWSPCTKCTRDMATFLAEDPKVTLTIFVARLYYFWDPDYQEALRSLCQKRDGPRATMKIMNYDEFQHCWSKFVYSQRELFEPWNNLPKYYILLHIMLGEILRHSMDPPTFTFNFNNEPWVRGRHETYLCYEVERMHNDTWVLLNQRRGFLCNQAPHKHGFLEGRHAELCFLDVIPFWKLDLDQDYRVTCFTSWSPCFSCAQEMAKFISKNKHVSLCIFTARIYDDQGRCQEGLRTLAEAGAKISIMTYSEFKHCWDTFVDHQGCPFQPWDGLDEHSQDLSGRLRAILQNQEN
Sequence of Cytochrome P450 2C9 (Homo sapiens) (P11712 whole entry, looked up): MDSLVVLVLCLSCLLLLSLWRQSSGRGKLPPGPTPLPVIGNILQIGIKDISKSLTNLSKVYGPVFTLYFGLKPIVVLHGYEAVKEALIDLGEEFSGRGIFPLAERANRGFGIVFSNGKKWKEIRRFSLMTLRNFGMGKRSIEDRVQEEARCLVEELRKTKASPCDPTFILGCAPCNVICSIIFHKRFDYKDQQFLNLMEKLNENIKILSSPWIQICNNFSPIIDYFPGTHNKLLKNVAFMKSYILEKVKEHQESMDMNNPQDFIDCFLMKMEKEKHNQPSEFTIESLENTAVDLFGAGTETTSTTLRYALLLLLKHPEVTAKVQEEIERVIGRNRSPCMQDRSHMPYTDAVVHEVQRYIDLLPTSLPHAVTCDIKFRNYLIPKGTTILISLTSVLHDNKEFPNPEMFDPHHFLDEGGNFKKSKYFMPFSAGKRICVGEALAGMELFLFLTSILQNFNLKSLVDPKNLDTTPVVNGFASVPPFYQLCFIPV

In the case of `CCCCn1c(O)c(C=NCCN2CCCCC2)c(=O)[nH]c1=O`, the molecule was classed as inactive in [1], in [3] and in experiment [9]. In [2], the activity change, negative = inhibition is -9.1%. Further, the Potency is over 20.6 µM in [4] and 75.7 µM (active) in experiment [8]. For the same molecule, the Potency result in experiment [5], in experiment [6], in experiment [7] and in [10] was “inactive” throughout.
For the molecule `CCCCC/C=C\C/C=C\C/C=C\C/C=C\CCCC(=O)Nc1ccc(O)cc1`, the Potency was over 46 µM in experiment [4], over 46 µM in experiment [11], 5.01 µM (active) in [13] and 5.01 µM (active) in experiment [14]. The outcome in [12] and in experiment [16] was inactive. For the same molecule, the Potency result in [15], in experiment [5], in experiment [6], in experiment [7] and in experiment [8] was “inactive” in each case.
`COc1cc2c(cc1OC)-c1c(OC)c(OC)cc3c1[C@H](C2)N(C)CC3`: the Potency entry in experiment [6] was “inactive”. The activation in [7] is 9.51% [at 17.1 µM, percent relative to cAMP agonist control]. The activity change, negative = inhibition in [8] was -6.31% [at 12.7 µM]; in experiment [9], 10.1% [at 30.8 µM].
For the molecule `COC1C(C)OC(OC2CC(C)(O)Cc3cc4c(c(O)c32)C(=O)c2c(O)cc3c(c2C4=O)OC2OC3(C)C(O)C(N(C)C)C2O)C(OC)C1(C)OC` (configuration not stated), the Potency entry in [5] was “inactive”. The activation in [7] is 18.7% [at 17.1 µM, percent relative to cAMP agonist control]. Besides, the activity change, negative = inhibition was 15.2% [at 12.7 µM] in [8] and 87.2% [at 30.8 µM] in experiment [9].
Regarding `CC(=O)C1C2c3ccccc3O[C@@]1(C)N=c1s/c(=C/c3ccoc3)c(=O)n12` (some centres not stated), the Potency entry in experiment [6], in experiment [7] and in [8] was “inactive” each time. The molecule was classed as inactive in experiment [9].
Regarding `COc1ccc(CN2C(=O)NC(=O)/C(=C\c3ccco3)C2=O)cc1`, the Potency result in experiment [6], in [7] and in [8] was “inactive” throughout. In experiment [9], the outcome was inactive.
For the molecule `COc1ccc(-n2c(/C=C/c3ccc(O)c(O)c3)nc3ccccc3c2=O)cc1`, the Potency entry in [6], in experiment [7] and in experiment [8] was “inactive” throughout. Further, the molecule was classed as inactive in [9].
With `O=[N+]([O-])c1ccc(N2CCCCCC2)c2nonc12`, the Potency entry in [5] and in experiment [8] was “inactive” in each case. Also, the Potency in experiment [7] was 100 µM (active); in [10], 25.1 µM (active). In addition, the result in experiment [9] was inactive.
Regarding `Cc1cccc(-c2nc(CN3C(=O)CN=C(c4ccccc4)c4ccccc43)c(C)o2)c1`, the Potency result in experiment [6] and in experiment [7] was “inactive” each time. In experiment [8], the activity change, negative = inhibition was 48.3% [at 12.7 µM].
On to `COc1cccc(N2C(=O)NC(=O)/C(=C\c3cn(C)c4ccccc34)C2=O)c1`, for which the Potency result in [5] and in [8] was “inactive” in each case. In addition, the Potency in [7] was 100 µM (active). Further, the call in experiment [9] was inactive.
Consider `O=C1NC(=O)N(Cc2ccco2)C(=O)/C1=C\c1cccn1CCOc1ccc(Cl)cc1`, for which the Potency entry in [6] is “inactive”. The activation in experiment [7] was 1.56% [at 17.1 µM, percent relative to cAMP agonist control]. In addition, the activity change, negative = inhibition in experiment [8] is -27.2% [at 12.7 µM]; in experiment [9], -25.1% [at 30.8 µM].
